Source: PubChem BioAssay
NSD2 HMT inh: inhibitors of human histone methyltransferase NSD2; O96028; NSD2 peptide methylation, AlphaScreen, 120 min; inhibition, % at 12.5 µM; 310,000 compounds, 0.54% hits; AID 743445; in the data active means inhibition above about 50%
Mot1-301 SUMO: blocks SUMOylation pathway, rescuing yeast Mot1-301 growth | S. cerevisiae Mot1-301 growth rescue, ATP luminescence, 38.5C; percent above DMSO median, 100 means doubled | growth rescue, % at 18.8 µM | 320,000 compounds, 1% hits | AID 2716;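 active means every valid replicate shows activation above 250% relative to neutral control wells; inactive means the rest, any valid replicate at or below 250%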
CASP6 VEID inh: inhibitors of human caspase-6; inhibition, % at 12.5 µM; 350,000 compounds, 0.53% hits; purified caspase-6, Z-VEID-R110 cleavage fluorescence;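 active means mean inhibition across replicates at least about 35%, with every replicate also reaching that limit, limit read from the data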
Target sequence (P55212 24-179 limits assumed): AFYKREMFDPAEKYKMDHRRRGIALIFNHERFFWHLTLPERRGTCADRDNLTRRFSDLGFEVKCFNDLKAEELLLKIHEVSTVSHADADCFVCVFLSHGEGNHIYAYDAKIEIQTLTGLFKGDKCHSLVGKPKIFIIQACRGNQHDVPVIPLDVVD
Target sequence (P55212 194-293 limits assumed): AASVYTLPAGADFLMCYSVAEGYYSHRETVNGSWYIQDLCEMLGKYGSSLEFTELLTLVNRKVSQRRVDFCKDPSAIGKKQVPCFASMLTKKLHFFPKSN
Glyco luc inh: blocks N-linked glycosylation in D54 reporter cells. D54 ERlucT glycosylation luciferase reporter, 24 h; percent of 100 nM tunicamycin response. reporter increase, % at 12.5 µM. 360,000 compounds, 0.23% hits;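 active means mean luciferase reporter signal, scaled so untreated is 0 and the glycosylation-blocking control 100, at or above a set limit in every replicate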;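 further: luciferase carries N-glycosylation sites so blocking glycosylation raises the light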
CDK5 inh: blocks human CDK5/p35 kinase activity | Q00535+Q15078 | 330,000 compounds, 0.01% hits | Recombinant CDK5/p35, ADP-Glo luminescence, 60 min | inhibition, % at 10 µM | AID 488839;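 active means highest replicate inhibition of at least 50% and at least 75% of replicates reaching 50%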
ALR H2O2 inh: blocks human ALR sulfhydryl oxidase activity; AID 485317; 290,000 compounds, 3.8% hits; purified ALR, DTT oxidation, H2O2 HRP-luminol luminescence; inhibition, % (no concentration beside the values);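 active means mean replicate inhibition above about 79%, with every replicate also reaching it, limit read from the data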
Target sequence (P55789 whole entry, looked up): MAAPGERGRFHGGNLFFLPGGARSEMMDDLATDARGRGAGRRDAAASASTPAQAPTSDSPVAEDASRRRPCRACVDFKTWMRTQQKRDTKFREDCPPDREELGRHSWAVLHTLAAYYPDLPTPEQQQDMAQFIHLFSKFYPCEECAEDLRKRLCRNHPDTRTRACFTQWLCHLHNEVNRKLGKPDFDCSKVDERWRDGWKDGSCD
Large screens that a line does not name were inactive. Most compounds without a hit are left out; they make up all but 3.9% or so of the library.

CCOC(=O)/C(=C\c1cn(C)c2ccccc12)[N+](=O)[O-]	ALR H2O2 inh 95
O=C(NCCc1c[nH]c2ccccc12)Nc1ccccc1	none (no result: CASP6 VEID inh)
CC(C)CC#Cc1ccc2c(c1)O[C@@H](CN(C)S(C)(=O)=O)[C@@H](C)CN([C@@H](C)CO)S2(=O)=O	none (no result: NSD2 HMT inh, Mot1-301 SUMO, Glyco luc inh, CDK5 inh, ALR H2O2 inh)
Cc1cccc(OCC(=O)NS(=O)(=O)c2ccc(Br)cc2)c1	none
O=C(c1ccco1)N1CCCC(Nc2ccc3c(c2)OCCO3)C1 (stereo unspecified)	ALR H2O2 inh 99
N#CC1=C(SCc2ccccc2)NC(=O)CC1c1ccco1 (stereo unspecified)	ALR H2O2 inh 100 (no result: CASP6 VEID inh)
Cc1ccc(-c2ccc3c(c2)O[C@@H](CN(C)C(=O)Nc2ccc(C(F)(F)F)cc2)[C@H](C)CN([C@H](C)CO)S3(=O)=O)cc1	none (no result: NSD2 HMT inh, Mot1-301 SUMO, Glyco luc inh, CDK5 inh, ALR H2O2 inh)
Cn1ccnc1SCC(=O)Nc1ccc2nc(SCC(=O)NC3CC3)sc2c1	ALR H2O2 inh 98 (no result: NSD2 HMT inh, CASP6 VEID inh, Glyco luc inh, CDK5 inh)
COCCNC(=O)C[C@H]1C[C@@H]2c3cc(NC(=O)NC4CCCCC4)ccc3O[C@@H]2[C@@H](CO)O1	none (no result: NSD2 HMT inh, Mot1-301 SUMO, Glyco luc inh, CDK5 inh, ALR H2O2 inh)
COc1ccc(-c2cnc3c(c2)C(=O)N([C@H](C)CO)C[C@H](C)[C@@H](CN(C)S(C)(=O)=O)O3)cc1	none (no result: NSD2 HMT inh, Mot1-301 SUMO, Glyco luc inh, CDK5 inh, ALR H2O2 inh)
COc1ccc(N2CCN(C(=O)c3ccc(CS(=O)Cc4ccc(Cl)cc4)o3)CC2)cc1 (stereo unspecified)	none
CCc1ccc(S(=O)(=O)Nc2cc3c(cc2C)n(C)c(=O)n3C)cc1	Glyco luc inh 46
Cc1cc2c(c(=O)o1)C(CCC1CCCCC1)C(C#N)=C(N)O2 (stereo unspecified)	ALR H2O2 inh 96.8 (no result: CDK5 inh)
S=c1nc(-c2ccccc2Cl)[nH][nH]1	ALR H2O2 inh 99
CC(C)NC(=O)N[C@H]1C=C[C@@H](CC(=O)NCc2ccc(Oc3ccccc3)cc2)O[C@H]1CO	none (no result: NSD2 HMT inh, Mot1-301 SUMO, Glyco luc inh, CDK5 inh, ALR H2O2 inh)
CCC(=O)N1[C@@H]2c3ccc(-c4ccccc4)c(=O)n3C[C@H]1[C@H](CO)[C@H]2C(=O)N1CCN(C)CC1	none (no result: NSD2 HMT inh, Mot1-301 SUMO, Glyco luc inh, CDK5 inh, ALR H2O2 inh)
CC(c1nnnn1C1CCCCC1)N(Cc1ccccc1)Cc1cccnc1 (stereo unspecified)	Mot1-301 SUMO 278 (no result: CASP6 VEID inh)
CCOc1cc(/C=N/N=C2/NC(=O)C(CC(=O)O)S2)ccc1OCc1ccccc1Cl (stereo unspecified)	ALR H2O2 inh 98 (no result: CASP6 VEID inh)
O=C(C[C@H]1CC[C@@H]2[C@H](COC[C@H](O)CN2CCc2ccccc2)O1)NCc1ccc(F)cc1	none (no result: NSD2 HMT inh, Mot1-301 SUMO, Glyco luc inh, CDK5 inh, ALR H2O2 inh)
O=C(N/N=C/c1ccc(O)cc1)c1nc(-c2ccccc2)n(-c2ccccc2)n1	ALR H2O2 inh 98.0 (no result: CASP6 VEID inh)
COc1cc(N=c2c([N+](=O)[O-])nn(-c3ccc4c(c3)OCCO4)n2O)cc(OC)c1	Mot1-301 SUMO 274 (no result: CASP6 VEID inh, ALR H2O2 inh)
CC(C)CC#Cc1ccc2c(c1)O[C@H](CN(C)C(=O)Cc1ccccn1)[C@@H](C)CN([C@H](C)CO)S2(=O)=O	none (no result: NSD2 HMT inh, Mot1-301 SUMO, Glyco luc inh, CDK5 inh, ALR H2O2 inh)
O=C(Cc1cccnc1)N[C@@H]1CC[C@@H](CCn2cc(-c3ccccc3F)nn2)O[C@H]1CO	none (no result: NSD2 HMT inh, Mot1-301 SUMO, Glyco luc inh, CDK5 inh, ALR H2O2 inh)
CCOC(=O)NC(=O)COC(=O)CCCSc1nc2ccccc2s1	ALR H2O2 inh 93
O=C(C[C@H]1CC[C@H](NC(=O)CN2CCOCC2)[C@@H](CO)O1)NCCc1ccncc1	none (no result: NSD2 HMT inh, Mot1-301 SUMO, Glyco luc inh, CDK5 inh, ALR H2O2 inh)
C[C@H]1CN([C@@H](C)CO)C(=O)Cc2cc(NS(C)(=O)=O)ccc2O[C@@H]1CN(C)Cc1ccc(C(=O)O)cc1	none (no result: NSD2 HMT inh, Mot1-301 SUMO, Glyco luc inh, CDK5 inh, ALR H2O2 inh)
CCCNC(=O)Nc1ccc2c(c1)C(=O)N(C)C[C@@H](OC)[C@@H](C)CN(Cc1cncnc1)[C@H](C)CO2	none (no result: NSD2 HMT inh, Mot1-301 SUMO, Glyco luc inh, CDK5 inh, ALR H2O2 inh)
CC(=O)Nc1ccc(Nc2nc3ccccc3nc2NS(=O)(=O)c2ccccc2)cc1	ALR H2O2 inh 98
C[C@@H]1CN([C@@H](C)CO)S(=O)(=O)c2ccc(C#CC(C)(C)O)cc2O[C@@H]1CN(C)C	none (no result: NSD2 HMT inh, Mot1-301 SUMO, Glyco luc inh, CDK5 inh, ALR H2O2 inh)
COc1ccc(-c2nnc3sc(-c4ccco4)nn23)cc1OC	ALR H2O2 inh 99 (no result: CASP6 VEID inh)
Cc1nnc(SCC(=O)Nc2ccc(O)cc2)c2ccccc12	none
CCOC(=O)N1CCC(NC(=O)CSCc2nc(-c3cccc(OC)c3)oc2C)CC1	ALR H2O2 inh 99 (no result: CASP6 VEID inh)
COCCNC(=S)NN(c1ccccc1)c1ccccc1	ALR H2O2 inh 82
C=CCn1sc(N)c(C(=O)OCC)c1=S	ALR H2O2 inh 99 (no result: CASP6 VEID inh)
Cc1ccc(-c2cnc3c(c2)C(=O)N([C@@H](C)CO)C[C@@H](C)[C@@H](CN(C)C(=O)Cc2ccccc2)O3)cc1	none (no result: NSD2 HMT inh, Mot1-301 SUMO, Glyco luc inh, CDK5 inh, ALR H2O2 inh)
CCc1nc2c(OCc3ccc(Cl)cc3)cccn2c1N(C=O)Cc1ccccc1	none (no result: Mot1-301 SUMO, CDK5 inh, ALR H2O2 inh)
CCC(=O)N1[C@@H](CO)[C@@H]2c3ccccc3N(C(=O)c3ccc4c(c3)OCO4)C[C@@H]21	none (no result: NSD2 HMT inh, Mot1-301 SUMO, Glyco luc inh, CDK5 inh, ALR H2O2 inh)
O=C(O)C1CSC(c2coc3ccccc3c2=O)N1 (stereo unspecified)	ALR H2O2 inh 99
Cc1ccc(-c2nc3ncccc3o2)cc1NC(=O)c1ccc([N+](=O)[O-])o1	Glyco luc inh 36 (no result: CASP6 VEID inh)
O=C(N/N=C/c1ccoc1)c1ccccc1O	CASP6 VEID inh 50
C[C@H](CO)N1C[C@H](C)[C@@H](CN(C)Cc2ccc3c(c2)OCO3)Oc2ccc(NC(=O)Nc3cccc4ccccc34)cc2CC1=O	none (no result: NSD2 HMT inh, Mot1-301 SUMO, Glyco luc inh, CDK5 inh, ALR H2O2 inh)
CO[C@H]1CN(C)C(=O)c2cc(NC(=O)c3cc(C)on3)ccc2OC[C@H](C)N(C(=O)C2CC2)C[C@@H]1C	none (no result: NSD2 HMT inh, Mot1-301 SUMO, Glyco luc inh, CDK5 inh, ALR H2O2 inh)
CCN(CC)CCCn1c2c(c(SCC(=O)Nc3cccc(C(C)=O)c3)nc1=O)CCC2	ALR H2O2 inh 99
COC(=O)c1c(C)oc2c1cc(NS(=O)(=O)c1ccc(C(=O)O)cc1)c1ccccc12	CASP6 VEID inh 42 (no result: NSD2 HMT inh)
C[C@@H]1CN([C@@H](C)CO)C(=O)c2cc(-c3ccc(F)cc3)cnc2O[C@H]1CN(C)C(=O)C1CCC1	none (no result: NSD2 HMT inh, Mot1-301 SUMO, Glyco luc inh, CDK5 inh, ALR H2O2 inh)
Cc1oc(-c2ccccc2Cl)nc1CS(=O)CC(=O)NCc1cccs1 (stereo unspecified)	none (no result: NSD2 HMT inh, ALR H2O2 inh)
O=C(NCCN1CCOCC1)c1cc(-c2ccccc2)on1	none (no result: CASP6 VEID inh)
COc1cc(/C=C2\C(=O)NN(c3ccccc3)C2=O)cc([N+](=O)[O-])c1O	ALR H2O2 inh 98
NC(=O)c1ccsc1NC(=O)COC(=O)c1ccc(Cl)nc1	none
COc1ccc(CN=Cc2c(O)[nH]c3ccccc23)cc1	ALR H2O2 inh 99.3
O=C1O[C@@H](c2ccccc2)[C@@H](c2ccccc2)N2[C@@H](c3ccc(O)cc3)[C@]3(C(=O)Nc4ccc(C#CC5(O)CCCCCC5)cc43)[C@@H](C(=O)N3CCCCCCC3)[C@H]12	none (no result: NSD2 HMT inh, Mot1-301 SUMO, Glyco luc inh, CDK5 inh, ALR H2O2 inh)
Cc1ccc(C(=O)NCC(=O)OC(C)C(=O)Nc2ccc(N(C)C)cc2)s1 (stereo unspecified)	ALR H2O2 inh 99.2
NNS(=O)(=O)c1ccc2c(c1)Cc1cc(S(=O)(=O)NN)ccc1-2	CASP6 VEID inh 48, ALR H2O2 inh 99
